USP30 inh = human USP30 deubiquitinase inhibition | Q70CQ3 | purified USP30, Ub-rhodamine cleavage fluorescence | inhibition, % at 25 µM | 5.3% of 47,000 active | AID 1645860
USP28 block = human USP28 deubiquitinase inhibition; Q96RU2; purified USP28, Ub-rhodamine cleavage fluorescence, 30 min; inhibition, % at 25 µM; 3% of 47,000 active
USP17 block = blocks human USP17 ubiquitin-rhodamine cleavage; 6.5% of 47,000 active; AID 1645855; inhibition, % at 50 µM; purified USP17, Ub-rhodamine cleavage fluorescence, 3 h; A8MUK1
Target sequence (A8MUK1 whole entry, looked up): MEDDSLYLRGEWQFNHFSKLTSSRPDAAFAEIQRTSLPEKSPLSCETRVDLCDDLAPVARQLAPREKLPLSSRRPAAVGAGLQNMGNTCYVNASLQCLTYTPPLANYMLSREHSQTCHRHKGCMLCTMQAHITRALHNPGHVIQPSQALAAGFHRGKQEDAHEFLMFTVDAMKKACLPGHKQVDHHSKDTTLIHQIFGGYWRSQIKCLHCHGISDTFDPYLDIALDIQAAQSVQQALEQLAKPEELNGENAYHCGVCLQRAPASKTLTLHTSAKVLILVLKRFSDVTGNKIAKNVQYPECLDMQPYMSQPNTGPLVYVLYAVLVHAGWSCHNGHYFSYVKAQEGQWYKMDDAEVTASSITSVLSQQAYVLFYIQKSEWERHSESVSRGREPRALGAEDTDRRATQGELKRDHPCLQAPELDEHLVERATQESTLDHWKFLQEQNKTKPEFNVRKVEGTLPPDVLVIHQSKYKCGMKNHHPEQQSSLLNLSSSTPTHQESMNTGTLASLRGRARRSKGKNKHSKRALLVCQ
OTUD3 block = blocks human OTUD3 ubiquitin-rhodamine cleavage. purified OTUD3, Ub-rhodamine fluorescence, 2 h. inhibition, % at 25 µM. 0.7% of 47,000 active. AID 1645858
* = called active by the depositor; i = inactive. In the library only some 12% were active in any assay of this set; here they are far more common. Rule as the data show it: active = inhibition above about 30%; inactive = the rest.

SMILES	USP30 inh	USP28 block	USP17 block	OTUD3 block
Cc1ccc(CN2CC[C@@H]3[C@H]2C(=O)NC[C@H](CCC(=O)NCc2cccnc2)N3C)cc1	-43	-9	-74	-6
COc1cccc(N2CC(NS(=O)(=O)c3ccc4ccccc4c3)CC2=O)c1 (stereo not drawn)	33*	20	28	13
CCOC(=O)C1CCCN(C(=O)C(=O)c2cn(CC(=O)N3CCCCC3)c3ccccc23)C1 (stereo not drawn)	0	8	34*	3
COc1cccc(NC(=O)Nc2nccn(-c3cccc(F)c3)c2=O)c1	-24	-16	8	-11
CC(=O)c1cc(-c2ccc(F)cc2)n(CC(=O)Nc2cccc(C)c2C)c1C	73*	22	52*	35*
CCOC(=O)c1ccc(NC(=O)Cn2c(=O)n(CC(=O)NCc3ccco3)c(=O)c3ccccc32)cc1	59*	28	41*	17
Cc1ccc(NC(=O)CCNc2c(N3CCCC3)c(=O)c2=O)c(C)c1	-1	-6	-3	-1
CCCNC(=O)N1CCN(Cc2nc3cccnc3n2-c2ccccc2)CC1	-14	-20	-24	-10
Cc1ccc(S(=O)(=O)c2nnn3c2nc(NCc2ccc(F)cc2)c2ccccc23)cc1C	22	10	12	9
COc1cc(NCc2nc3scc(-c4ccccc4)c3c(=O)[nH]2)cc(OC)c1	-55	-16	-4	-17
CC(=O)N1[C@@H](CNS(=O)(=O)c2cccc(F)c2)C[C@@]2(C)[C@@H](O)CCCC[C@@H]12	-21	-3	-4	-1
Cn1cc(C2c3ccccc3C(=O)N2CC(=O)Nc2ccccc2)c2ccccc21 (stereo not drawn)	-7	0	1	-8
Cc1nc(Nc2ncccn2)cc(C2CCCN2Cc2ncc[nH]2)n1 (stereo not drawn)	5	5	4	4
COc1ccc(S(=O)(=O)N2CCC(c3ncc(C)[nH]3)C2)cc1 (stereo not drawn)	31*	9	12	12
Fc1ccc(NCc2nc3ccccc3n2Cc2ccccc2)cc1	42*	33*	14	18
COc1ccc(Cn2ccc(-c3ccccc3)c(C#N)c2=O)cc1	21	20	16	14
O=C(Cn1ccc2ccn(Cc3ccccc3)c2c1=O)Nc1cccc(F)c1	18	3	49*	4
Cc1ccc(CNC(=O)Cn2cc(S(=O)(=O)Cc3ccccc3)c3ccccc32)cc1	-114	-9	-38	-38
O=C(CC1C=CCC1)N1CCC(c2ccc(Nc3ccc(F)cn3)cn2)CC1 (stereo not drawn)	-50	-7	32*	-17
C=C1CCC[C@]2(C)C[C@H]3OC(=O)C(CN(C)CC(O)c4ccc(O)cc4)[C@H]3CC12 (stereo partly drawn)	11	-7	-7	-2
O=C(Cn1c(=O)[nH]c2ccccc2c1=O)NCC1CCC(C(=O)N[C@H](C(=O)O)c2ccccc2)CC1 (stereo partly drawn)	3	-3	-20	-1
Cc1nnc(SCC(=O)Nc2ccc3[nH]c(=O)[nH]c3c2)n1Cc1ccccc1	-1	14	42*	5
COc1ccc2c(c1)OC[C@@H](C)N(S(=O)(=O)c1ccc(NC(C)=O)cc1)[C@@H]2C	-3	2	3	7
COc1ccc(C(=O)OCC(=O)N2CCC(Cc3ccccc3)CC2)cc1[N+](=O)[O-]	46*	36*	11	7
Cc1cc(N2CCCC(C)(c3[nH]ncc3C(=O)N(C)C)C2)nc(N)n1 (stereo not drawn)	26	9	5	13
SMILES	USP30 inh	USP28 block	USP17 block	OTUD3 block
CCN1C[C@@]23CN(C(=O)c4cccnc4)C[C@@H](C[C@@H]2S1(=O)=O)O3	-11	-6	-10	0
COc1ccc(NC(=O)c2ncoc2-c2cccs2)c(OC)c1	9	-6	46*	0
COc1cccc(NC(=O)c2nnn(-c3ccccc3)n2)c1	0	66*	-1	-2
COc1ccccc1NS(=O)(=O)c1cc([N+](=O)[O-])ccc1NCC1COc2ccccc2O1 (stereo not drawn)	22	12	6	4
Cc1ccc(S(=O)(=O)N(C)c2nc3nc(C)c(Cl)c(C)n3n2)cc1	3	13	18	10
Cc1ccc(CSC2=NS(=O)(=O)c3ccccc3N2)cc1	20	57*	17	11
O=C(CSc1ccc(-c2ccncc2)nn1)Nc1cccc(F)c1	-3	-4	-1	-4
O=C(C1CCCN(S(=O)(=O)c2ccc(F)cc2)C1)N1CCN(c2ccccn2)CC1 (stereo not drawn)	25	13	17	9
CCOc1ccc(-c2nc(SCC(=O)Nc3cccc(C)c3)n3[nH]c(=O)cc3n2)cc1	15	18	40*	27
COc1ccc(NS(=O)(=O)c2cc(NC(=O)CCc3nc4ccccc4s3)ccc2C)cc1	35*	-2	60*	5

Screening data (PubChem BioAssay)
